Reference: PubChem BioAssay AID909 (National Center for Advancing Translational Sciences (NCATS), 2007)
This is one part of the list. Entries that show only a call come without a potency. Records with an inconclusive call do not appear. Active and inactive are the calls of the source. Calls come from the whole dose curve; as a rule, active = well fitted inhibition curve with a large enough effect in the main read-out, with a control signal flat; inconclusive = small, poorly fitted or top-dose-only effect, or a change in a side signal; inactive = no such curve, though single readings can be large or run the other way.

target: Caspase-7 (Homo sapiens) (UniProt P55210); experiment: Concentration-Response Counterscreen for Redox Active Inhibitors of Caspase-7: Catalase; details: Caspase-7 Ac-DEVD-AFC fluorescence rate, catalase buffer; series mostly up to 57.5 µM
Sequence (P55210 24-198 limits assumed): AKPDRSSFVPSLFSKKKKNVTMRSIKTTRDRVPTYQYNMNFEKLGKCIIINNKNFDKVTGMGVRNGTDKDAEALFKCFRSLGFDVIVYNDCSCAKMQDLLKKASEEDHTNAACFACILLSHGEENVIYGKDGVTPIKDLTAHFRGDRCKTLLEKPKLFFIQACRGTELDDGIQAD
Sequence (P55210 207-303 limits assumed): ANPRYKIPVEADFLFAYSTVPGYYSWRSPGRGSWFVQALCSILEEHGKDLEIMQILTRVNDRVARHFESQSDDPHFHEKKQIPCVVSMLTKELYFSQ
Description: NIH Molecular Libraries Screening Centers Network [MLSCN] NIH Chemical Genomics Center [NCGC] MLSCN Grant: 1 X01 MH078950-01 PI Name: Dr. James Wells, Dr. Enrique Perez-Paya, Dr.Janice Williams, Dr. Dennis Wolan, a person NCGC Assay Overview: The caspases (Cysteine Aspartyl Protease) comprise a related family of 14 dimeric proteases that are critical mediators of apoptosis (programmed cell death) and inflammation. The caspases represent an important class of drug targets for stroke, ischemia, cancer and inflammatory diseases. […] One goal of this project was to identify compounds that act as allosteric inhibitors via stabilizing the procaspase form of the enzyme. […] After initiation of the assay with substrate the plates were rapidly read using an automated robotic system (Kalypsys, Inc.) to maintain consistent timing. […]
NCGC Assay Protocol Summary: Caspase 7 was prepared in buffer (50 mM HEPES pH 7.5, 50 mM KCl, 200 mM NaCl, 50 units/well catalase (from bovine liver, Sigma cat#100), 0.1% CHAPS) at a concentration of 66.6 nM and 3 uL was dispensed to all wells using black solid Kalypsys 1536-well plates. […] The plates were then exposed using 405 nm excitation/520 nm emission filters for 4 sec and read at 20 sec intervals for 3 min. […]

| SMILES | Potency |
| --- | --- |
| CCN1C(=O)/C(=C2/Sc3ccccc3N2CCCS(=O)(=O)O)SC1=S | inactive |
| N#CC1=C(N)Oc2cc(O)ccc2C1C1CCCCC1 (configuration not stated) | 31.6 µM (active) |
